This is a sample that favours compounds with a hit; in the whole collection about 32% have one here.
PostGolgi ctrl: inhibits growth of the yeast control strain; AID 738; 98,000 compounds, 5% hits; inhibition, % at 10 µM; efflux-deficient yeast background strain, growth absorbance A615, 16 h
PostGolgi yeast: growth inhibition of a yeast mutant, post-Golgi transport screen. post-Golgi transport phenotypic cell assay. inhibition, % at 10 µM. 98,000 compounds, 0.9% hits. AID 739;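 note: yeast cells grown in 1536-well plates; yeast grown about 18 h at 30C before absorbance read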
CYP2C9 inhib: human CYP2C9 inhibition; P11712; AID 777; inhibition, % at 5 µM; 96,000 compounds, 20% hits; CYP2C9 Supersomes, luciferin-H conversion, luminescence;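 active = blocking of liver enzyme CYP2C9 beyond about 50% at 5 µM, limit read from the data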
CYP2C19 inh: blocks human cytochrome P450 2C19; P33261; CYP2C19 Supersomes, luciferin-H EGE luminescence, 30 min; inhibition, % at 5 µM; 96,000 compounds, 21% hits;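 active = CYP2C19 inhibition above a set limit at 5 µM in the primary screen, cut at about 50% in these data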;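 note: plate controls were negative control wells for no effect and 2.5 mM tranylcypromine positive control for full effect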
Target sequence (P33261 whole entry, looked up): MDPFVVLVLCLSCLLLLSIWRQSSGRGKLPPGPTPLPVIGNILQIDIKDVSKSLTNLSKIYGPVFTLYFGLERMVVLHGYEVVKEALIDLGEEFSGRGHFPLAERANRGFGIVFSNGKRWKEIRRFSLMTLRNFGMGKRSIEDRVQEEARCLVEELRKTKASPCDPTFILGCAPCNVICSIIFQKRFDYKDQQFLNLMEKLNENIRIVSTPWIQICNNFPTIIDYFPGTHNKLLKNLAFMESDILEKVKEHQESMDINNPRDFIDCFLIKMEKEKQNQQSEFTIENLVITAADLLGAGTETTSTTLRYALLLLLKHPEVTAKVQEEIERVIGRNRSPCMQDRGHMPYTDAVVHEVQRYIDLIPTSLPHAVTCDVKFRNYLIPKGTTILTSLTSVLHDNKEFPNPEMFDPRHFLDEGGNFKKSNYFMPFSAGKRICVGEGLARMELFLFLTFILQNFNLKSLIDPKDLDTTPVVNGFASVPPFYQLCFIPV
CYP2C19 act: activators of human cytochrome P450 2C19. P33261. recombinant CYP2C19, luciferin-H EGE luminescence; hits give high values; 0 = fully inhibited enzyme, 1 = untreated enzyme. 96,000 tested, under 10 active. activation factor at 5 µM;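 active = activation factor of at least 2 at 5 µM in the primary screen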;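 note: 0 = wells with 2.5 mM tranylcypromine and 1 = vehicle-only wells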
CYP2C9 act: activators of human CYP2C9; P11712; recombinant CYP2C9, luciferin-H conversion, luminescence; hits give high values; factor 1 = untreated enzyme, 0 = blocked; activation factor at 5 µM; 96,000 compounds, 1.4% hits;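 active = activation factor of 2 or more for CYP2C9 at a 5 µM dose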;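 note: 0 = sulfaphenazole-blocked wells and 1 = vehicle-only wells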
* hit, by the source's call; x = not tested or not shown. Cut-off read from the data, not from the text of the source, unless noted: active = inhibition above about 30%; inactive = the rest.

SMILES	PostGolgi ctrl	PostGolgi yeast	CYP2C9 inhib	CYP2C19 inh	CYP2C19 act	CYP2C9 act
CCc1nnc(NC(=O)CSc2ncnc3c2cnn3-c2ccc(OC)cc2)s1	-10	-5	28	32	0.7	0.7
Cc1cc(O)c(NC(=O)c2ccco2)cc1C	6	-7	0	-7	1.1	1
C=CCS(=O)(=O)c1nc2ccccc2s1	6	3	-29	-1	1	1.3
O=C(CSc1nc(-c2ccco2)cc(C(F)(F)F)n1)NCC1CCCO1 (stereo unspecified)	15	-3	24	71*	0.3	0.8
COc1cc2nc(SCc3c(C)noc3C)n(CCC3=CCCCC3)c(=O)c2cc1OC	9	22	74*	33	0.7	0.3
Cn1c(=O)c2c(nc(NCCCO)n2C/C=C/c2ccccc2)n(C)c1=O	-4	9	68*	90*	0.1	0.3
CC1CN(S(=O)(=O)c2ccc(C(=O)Nc3nnc(-c4ccc5c(c4)CCCC5)o3)cc2)CC(C)O1 (stereo unspecified)	21	-2	42	2	1	0.6
O=C(NNC(=O)c1cc2cc3ccccc3nc2s1)c1cccc(C(F)(F)F)c1	1	-12	11	2	1	0.9
CCn1nc(NS(=O)(=O)c2ccccc2)c2cc3cccc(C)c3nc21	2	5	79*	9	0.9	0.2
O=C(c1ccc(C23CC4CC(CC(C4)C2)C3)o1)N1CCOCC1	25	11	-6	5	1	1.1
O=C(CN1CCOCCOCCN(CC(=O)Nc2ccccc2)CCOCC1)Nc1ccccc1	2	30*	30	19	0.8	0.7
Cn1c(N2CCCC2)nc2c1c(=O)n(Cc1cccc(F)c1)c(=O)n2C	9	-10	81*	2	1	0.2
CCOc1ccccc1N(CC(=O)OC)S(C)(=O)=O	-10	2	8	28	0.7	0.9
Cc1cccc(C(=O)O/N=C/c2c(N3CCOCC3)n(C)c3ccccc23)c1	19	9	85*	31	0.7	0.1
Cc1nc2sc(C(c3cccs3)N3CCC(C(N)=O)CC3)c(O)n2n1 (stereo unspecified)	-1	2	26	-8	1.1	0.7
O=C(CN(c1ccc2c(c1)OCCO2)S(=O)(=O)c1ccccc1)NCC1CCCO1 (stereo unspecified)	-9	0	77*	35	0.6	0.2
CCN1CC=C2C(C#N)=C(N)C(C#N)(C#N)[C@H](c3cccc(OC)c3OC)[C@H]2C1	4	6	14	44	0.6	0.9
CCCCNC(=O)CCCn1c(=S)[nH]c2cc3c(cc2c1=O)OCO3	4	15	59*	15	0.9	0.4
COc1ccc(CN(C(=O)c2ccc3c(c2)OCCO3)C(C(=O)NC2CCCCC2)c2ccc3ncccc3c2)cc1 (stereo unspecified)	-2	14	27	62*	0.4	0.7
O=C(c1cccc2c1C(=O)N(Cc1cccnc1)C2)N1CCN(c2ccccc2)CC1	-1	14	0	23	0.8	1
COc1ccc(NC(=O)OC(CN2CCCCC2)C(F)(F)F)cc1 (stereo unspecified)	-2	16	64*	48	0.5	0.4
CCCn1nc(NS(C)(=O)=O)c2cc3cccc(C)c3nc21	36*	0	65*	32	0.7	0.3
Cc1nc2sccn2c1P(c1c(C)nc2sccn12)c1c(C)nc2sccn12	x	x	63*	72*	0.3	0.4
O=C(CSc1nc(Cc2ccccc2)nc2ccccc12)c1ccc2c(c1)OCCO2	17	20	89*	8	0.9	0.1
O=C(c1ccncc1)N1CCN(C(=O)c2cccs2)CC1	14	1	34	72*	0.3	0.7
SMILES	PostGolgi ctrl	PostGolgi yeast	CYP2C9 inhib	CYP2C19 inh	CYP2C19 act	CYP2C9 act
CC(O)c1nc2ccccc2n1Cc1nnc(-c2ccc(Cl)cc2)o1 (stereo unspecified)	6	-3	34	66*	0.3	0.7
CCOc1ccc(OCc2ccc(C(=O)NCc3cccnc3)o2)cc1	13	3	37	43	0.6	0.6
CCCCOc1ccccc1C1NC(=O)NC(C)=C1C(=O)OCCOCC (stereo unspecified)	8	-4	75*	70*	0.3	0.3
COc1ccc(C2/C(=C(\O)c3cc(C)ccc3C)C(=O)C(=O)N2CCN(C)C)cc1OC (stereo unspecified)	17	-2	33	-4	1	0.7
Clc1ccc(CSc2cc3c(nn2)-c2ccccc2CC3)cc1	29	9	8	25	0.8	0.9
CCOC(=O)N1CCN(c2nc(SC)nc3sc4c(c23)CC(C)(C)OC4)CC1	x	x	81*	87*	0.1	0.2
CCOc1ccccc1C1CC(c2ccc(F)cc2)Nc2nc(N)nn21 (stereo unspecified)	-2	-1	24	65*	0.3	0.8
O=C(Oc1ccc2ccccc2c1)c1ccco1	27	-6	11	2	1	0.9
O=[N+]([O-])c1ccc(Sc2ccccc2Cl)nc1	0	1	1	62*	0.4	1
COc1ccc(Cc2noc(COc3ccc(Cl)cc3)n2)cc1	27	-5	17	28	0.7	0.8
Cc1ccc(-c2nnc(N(C)C(=O)c3ccccn3)s2)cn1	1	-6	6	2	1	0.9
COc1ccc(N(CC(=O)Nc2ccc(C)c(C)c2)S(=O)(=O)c2c(C)n[nH]c2C)cc1	3	3	72*	82*	0.2	0.3
CCc1ccccc1NC(=O)CSc1nnc([C@@H]2CCCN2C(=O)OC(C)(C)C)o1	-3	0	14	29	0.7	0.9
COc1ccccc1CN(C)C(=O)C1COc2ccccc2O1 (stereo unspecified)	-3	2	47	98*	0	0.5
COc1ccc(S(=O)(=O)Nc2cc(C(=O)NC3CCCCCC3)ccc2N2CCOCC2)cc1	13	4	52*	49	0.5	0.5
CCSc1ccccc1C(=O)Nc1cccnc1	12	-1	x	x	x	x
CSc1ccccc1NC(=O)CN(Cc1ccccc1)S(C)(=O)=O	5	-5	23	24	0.8	0.8
CCCCc1c(C)nn(-c2nnc3c4ccccc4n(C)c3n2)c1C	27	3	14	12	0.9	0.9
CC(C)CN(CC(C)C)C(=O)Cc1coc2ccc3ccccc3c12	14	-11	12	40	0.6	0.9
CCCCn1c(-c2nn(C)cc2Cl)n[nH]c1=S	5	7	21	52*	0.5	0.8
O=C(NCC1CCCO1)c1ccc2c(c1)OCO2 (stereo unspecified)	7	-2	5	26	0.7	0.9
O=C(NCc1cccnc1)NC1(C(F)(F)F)Oc2ccc(Cl)cc2O1 (stereo unspecified)	3	-5	58*	91*	0.1	0.4

Compound activity (PubChem)
